KDM5B inhibitor = inhibitors of human KDM5B histone demethylase; Q9UGL1; KDM5B demethylase, FDH-coupled NADH fluorescence (FDH is formaldehyde dehydrogenase); Potency, µM (series often up to 57.7 µM), actives largely listed as inhibitors; 220,000 tested, 2.6% active; AID 1347165; active = well fitted inhibition curve with a large enough effect; also: 0% is about no effect; nearly all actives have a fitted effect of over 70% in size
Target sequence (Q9UGL1 whole entry, looked up): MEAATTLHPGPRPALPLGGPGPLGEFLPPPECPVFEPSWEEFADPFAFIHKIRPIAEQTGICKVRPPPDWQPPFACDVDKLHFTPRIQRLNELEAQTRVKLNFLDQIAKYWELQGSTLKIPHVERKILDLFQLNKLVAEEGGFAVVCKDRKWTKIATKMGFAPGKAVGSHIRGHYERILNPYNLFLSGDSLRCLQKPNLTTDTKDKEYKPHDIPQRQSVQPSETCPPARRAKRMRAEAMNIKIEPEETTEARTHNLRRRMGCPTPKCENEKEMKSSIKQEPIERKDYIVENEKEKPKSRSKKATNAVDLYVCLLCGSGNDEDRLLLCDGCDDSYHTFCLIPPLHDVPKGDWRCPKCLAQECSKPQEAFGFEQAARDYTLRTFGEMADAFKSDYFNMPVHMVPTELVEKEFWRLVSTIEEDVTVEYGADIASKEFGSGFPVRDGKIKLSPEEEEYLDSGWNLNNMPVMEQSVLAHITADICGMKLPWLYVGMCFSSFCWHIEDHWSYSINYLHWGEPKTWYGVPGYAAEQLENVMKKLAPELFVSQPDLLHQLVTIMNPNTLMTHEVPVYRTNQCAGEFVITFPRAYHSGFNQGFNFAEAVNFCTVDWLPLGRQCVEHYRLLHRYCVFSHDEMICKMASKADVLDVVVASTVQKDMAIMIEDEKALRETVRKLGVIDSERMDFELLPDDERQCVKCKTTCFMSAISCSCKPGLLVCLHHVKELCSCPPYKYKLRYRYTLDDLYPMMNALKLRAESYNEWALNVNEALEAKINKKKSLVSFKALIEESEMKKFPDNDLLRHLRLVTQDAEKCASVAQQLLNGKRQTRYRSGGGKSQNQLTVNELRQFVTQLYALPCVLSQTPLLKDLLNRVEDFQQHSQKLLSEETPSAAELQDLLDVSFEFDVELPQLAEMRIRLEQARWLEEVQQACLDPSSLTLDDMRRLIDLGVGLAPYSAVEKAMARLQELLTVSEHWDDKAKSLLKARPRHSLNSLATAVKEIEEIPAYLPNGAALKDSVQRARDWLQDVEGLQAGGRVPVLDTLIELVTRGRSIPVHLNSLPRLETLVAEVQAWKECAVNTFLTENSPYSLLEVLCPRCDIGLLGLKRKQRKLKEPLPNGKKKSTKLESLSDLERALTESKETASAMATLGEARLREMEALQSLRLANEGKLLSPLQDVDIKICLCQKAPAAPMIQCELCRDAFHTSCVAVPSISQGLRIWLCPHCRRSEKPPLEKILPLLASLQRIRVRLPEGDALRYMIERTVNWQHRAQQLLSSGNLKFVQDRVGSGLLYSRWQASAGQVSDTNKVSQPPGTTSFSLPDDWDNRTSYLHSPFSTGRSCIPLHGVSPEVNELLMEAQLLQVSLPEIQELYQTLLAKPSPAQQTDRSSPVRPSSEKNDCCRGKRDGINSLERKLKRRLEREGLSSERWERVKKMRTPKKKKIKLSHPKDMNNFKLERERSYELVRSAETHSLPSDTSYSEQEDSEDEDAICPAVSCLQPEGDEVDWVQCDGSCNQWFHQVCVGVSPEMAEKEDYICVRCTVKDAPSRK
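KDM5BΔAP (200 nM final) in 50 mM HEPES pH 7.5, 0.01% Tween-20 was preincubated 10 min at RT with compound over a concentration range. Substrate mix (H3K4me3 12.5 µM, α-KG 25 µM, Fe²⁺, ascorbate, NAD⁺, FDH) was added, and NADH fluorescence change over 30 min gave dose-response curves.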
* marks the source's active call; other numbers are inactive results. The entries come from a sample that favours hits as a whole. Potency is read from the fitted curve at half-maximal effect.

How did CCOC(=O)CNC(=O)CSc1cn(CC(=O)N(CC)CC)c2ccccc12 do in these assays?
KDM5B inhibitor: inactive

What do the screens show for `COc1ccc2c(c1)c(C(C(=O)O)N1CCN(c3cccc(Cl)c3)CC1)cn2CCC(=O)O` (centres undefined)?
KDM5B inhibitor: inactive

What do the screens show for `CCCCC(CC)C(=O)Nc1c(CC)cccc1CC` (centres undefined)?
KDM5B inhibitor: inactive

What do the screens show for `Cc1cccc2nnc(N3CCN(C(=O)CCc4ccccc4)CC3)n12`?
KDM5B inhibitor: 25.1µM*

What do the screens show for `C#CCNC(=O)c1nc(-c2ccc([S+](C)(=O)[O-])cc2)c2cnccn12`?
KDM5B inhibitor: active

Results for Clc1cc(NCCc2ccccn2)n2nccc2n1 ?
KDM5B inhibitor: inactive

What do the screens show for `Cc1[nH]ncc1CNC(=O)CCC[C@H]1NC[C@@H]2C[C@H]1CN(Cc1ccccc1)C2`?
KDM5B inhibitor: inactive

How did CN(CC(=O)N1CCc2c(c(-c3nncn3CC3CC3)nn2C)C1)S(=O)(=O)c1cnc[nH]1 do in these assays?
KDM5B inhibitor: 22.4µM*

What do the screens show for `COc1ccc(-c2nc(-c3nnn4c3COC(c3ccc(OC)cc3)C4)no2)cc1` (centres undefined)?
KDM5B inhibitor: inactive

How did Cc1cc(C(=O)N[C@H](C)c2onc(-c3cccnc3)c2C(=O)O)nn1C do in these assays?
KDM5B inhibitor: inactive

What do the screens show for `Cc1ccc(-c2cc3c(=O)n(CCNC(=O)c4ccc[nH]c4=O)ccn3n2)cc1C`?
KDM5B inhibitor: 35.5µM*

How did CCc1nc2c(=O)n(CC(=O)NCc3ccc(F)cc3Cl)nc(C)c2s1 do in these assays?
KDM5B inhibitor: inactive

Results for CCOc1ccccc1Oc1c(C(F)(F)F)oc2cc(OC(=O)c3ccccc3F)ccc2c1=O ?
KDM5B inhibitor: inactive

What do the screens show for `COCc1ccc2c(c1)c(OC(C)(C)C(=O)N1CC(O)C1)nn2Cc1cccnc1`?
KDM5B inhibitor: inactive

What do the screens show for `CC(C)c1nc2c(c(-c3ccc(O)cc3)n1)CCN(Cc1ccc(C(F)(F)F)cc1)CC2`?
KDM5B inhibitor: inactive

Results for COc1cccc(CNC(=O)Cn2cccc2-c2nc(-c3ccc(OC)c(F)c3)no2)c1 ?
KDM5B inhibitor: inactive

How did CC(=O)c1cn(CC(=O)N2CCC(C(=O)O)CC2)c2ccccc12 do in these assays?
KDM5B inhibitor: inactive

How did Cn1cncc1CNC(=O)c1nc(-c2cccc(N3CCOCC3)c2)cc2c1ccn2C do in these assays?
KDM5B inhibitor: inactive

How did CC(Sc1nnc(-c2cccs2)n1C1CC1)C(=O)NC(C)(C)C (centres undefined) do in these assays?
KDM5B inhibitor: inactive

Results for Cc1noc(C)c1-c1cnc2[nH]cc(CC(N)=O)c2c1 ?
KDM5B inhibitor: 31.6µM*

How did CC1CCN(C(=O)c2ccccc2OCC2CCCN(Cc3ccncc3F)C2)CC1 (centres undefined) do in these assays?
KDM5B inhibitor: inactive

What do the screens show for `CCN1CCN(c2nc(Nc3ccc(C)cc3)c3nccnc3n2)CC1`?
KDM5B inhibitor: inactive

How did COc1ccccc1C(=O)Nc1c(-c2ccccc2)nc2ccccn12 do in these assays?
KDM5B inhibitor: inactive

Results for O=C(c1cc(C2=NNC(=Nc3ccc(Cl)cc3)SC2)c[nH]1)N1CCCC1 ?
KDM5B inhibitor: inactive

Results for CCc1cccc(NC(=O)Cn2c(-c3cccc(Cl)c3)nc(C)c(CCO)c2=O)c1 ?
KDM5B inhibitor: inactive

Results for CC(NC(=O)c1ccc(-c2nnc3ccc(NC(=O)C4CCC4)cn23)cc1)c1cccs1 (centres undefined) ?
KDM5B inhibitor: 28.2µM*

How did O=C(CSC12CC3CC(CC(C3)C1)C2)NC1CCCN(c2ncccn2)C1 (centres undefined) do in these assays?
KDM5B inhibitor: inactive

What do the screens show for `CC(C)N(Cc1cnn(C)c1)S(=O)(=O)c1ccc(Cl)cc1`?
KDM5B inhibitor: inactive

What do the screens show for `CN1N=C(C(=O)N2CCc3c(nc(-c4ccncc4)[nH]c3=O)C2)CCC1=O`?
KDM5B inhibitor: inactive

Results for CN1CCc2c([nH]c3ccccc23)C12CCN(C(=O)C1CCC1)CC2 ?
KDM5B inhibitor: inactive

What do the screens show for `COc1ccc(CCN(C)C2CCCN(c3ncccc3C#N)C2)cc1OC` (centres undefined)?
KDM5B inhibitor: 25.1µM*

How did O=C(c1ccc2c(c1)OCO2)N1CC2CC(C1)[C@H]1CCCC(=O)N1C2 (some centres undefined) do in these assays?
KDM5B inhibitor: inactive

Results for CN1CCCCCC1C(=O)N1CCN(c2ccc(C#N)cn2)CC1 (centres undefined) ?
KDM5B inhibitor: 28.2µM*

Results for CC1(C(=O)NC2CCOCC2)COCc2cnc(Nc3ccccc3)nc21 (centres undefined) ?
KDM5B inhibitor: inactive

Results for Cn1c(CNC(=O)CC2CCOCC2)nc2ccccc21 ?
KDM5B inhibitor: inactive

Results for O=C(NC1CC1)c1ccc2cncn2c1 ?
KDM5B inhibitor: 31.6µM*

What do the screens show for `Cc1ccc(C(CNC(=O)c2cc(-c3ccccc3)on2)N2CCN(C)CC2)o1` (centres undefined)?
KDM5B inhibitor: inactive

What do the screens show for `COC[C@@H]1CN(c2cnccn2)C[C@H]1C(=O)NCc1ccco1`?
KDM5B inhibitor: 25.1µM*

Results for CC(O)CNC(=O)C1CCN(Cc2nnnn2-c2ccccc2)CC1 (centres undefined) ?
KDM5B inhibitor: inactive

Results for O=C(NCCn1ccn2nc(-c3ccc(F)cc3)cc2c1=O)c1cccc2[nH]ccc12 ?
KDM5B inhibitor: 28.2µM*

Results for O=C(NCc1nnc2n1C(C(=O)NCc1ccc(F)cc1)CC2)c1cccnc1 (centres undefined) ?
KDM5B inhibitor: inactive

What do the screens show for `Cc1ccc(C(=O)NC2CCCN(c3ccc(C(F)(F)F)cn3)C2)cn1` (centres undefined)?
KDM5B inhibitor: inactive

What do the screens show for `CN(C)C[C@@H]1CN(C2CCOCC2)C[C@H]1NC(=O)c1ccc2cc[nH]c2c1`?
KDM5B inhibitor: inactive

Results for Cc1ccc(C)c(NC(=O)Nc2ccc(-c3cn4cccnc4n3)cc2)c1 ?
KDM5B inhibitor: inactive

What do the screens show for `CN(C)C[C@@H]1CN(S(C)(=O)=O)C[C@H]1NC(=O)CCC1CCCC1`?
KDM5B inhibitor: inactive

What do the screens show for `O=C(NCc1nc2ccccc2[nH]1)c1ccc2n[nH]nc2c1`?
KDM5B inhibitor: inactive

How did CSc1ccc(C2=NN(S(=O)(=O)c3ccccc3)C(c3ccc4nccnc4c3)C2)cc1 (centres undefined) do in these assays?
KDM5B inhibitor: inactive

How did O=C(NCCc1noc(-c2cccnc2)n1)C1(c2ccccc2)CC1 do in these assays?
KDM5B inhibitor: inactive

Results for CCN(CC(=O)NC(=O)NC1CC1)C(C)c1ccc(C#N)cc1 (centres undefined) ?
KDM5B inhibitor: inactive

What do the screens show for `COc1ccc(-c2c(C(=O)O)sc3c2NC(=O)CC32C(=O)N(C)c3c(C)cccc32)cc1` (centres undefined)?
KDM5B inhibitor: inactive

How did COc1ccc(N2CCN(c3ncccc3-c3nc(-c4ccccc4C)no3)CC2)cc1 do in these assays?
KDM5B inhibitor: inactive

How did Cc1cc(CNC(=O)c2cc(-c3ccco3)nc3c(Cl)cccc23)no1 do in these assays?
KDM5B inhibitor: 28.2µM*

What do the screens show for `Cc1ccc(NC(=O)c2nc3ccccc3nc2N2CCOCC2)c(Cl)c1`?
KDM5B inhibitor: inactive

Results for Cc1ccc(Cl)cc1N1CCN(C(=O)CNC(=O)NCc2ccc(F)cc2)CC1 ?
KDM5B inhibitor: inactive

How did O=C(Cc1ccccc1Cl)NC1CCC(c2ccccc2)CC1 (centres undefined) do in these assays?
KDM5B inhibitor: inactive

Results for COc1cc(Cl)c(C)cc1-n1cc(C(=O)c2cc(C)ccc2O)cc(C#N)c1=O ?
KDM5B inhibitor: inactive

How did COc1ccccc1CC(=O)N1CCC[C@H]1c1nc(-c2ccc(OC)c(OC)c2)no1 do in these assays?
KDM5B inhibitor: inactive

What do the screens show for `CC(C)c1noc(-c2ccn3c(CNC(=O)Cc4ccccc4Cl)nnc3c2)n1`?
KDM5B inhibitor: 15.8µM*
